Consider 20 compounds from the supplement of paper PMC6853941.

Values without a mark were called inactive.

For the first assay, the system named is MCF10A. Description: perturbation Mahalanobis distance of morphological profile vs DMSO controls (Mahalanobis distance (SD units)); higher = stronger morphological change, active = 7 or more. The following applies: screen batch: Batch1_Mahalanobis_Distance; 72 h. The method, then: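 MCF10A cells were seeded onto drugs dispensed acoustically into 384-well plates, using one dose per drug chosen from its human peak plasma concentration, and incubated for 72 h at 37 °C. Cells were stained for DNA, tubulin and mitochondria and imaged; 78 CellProfiler features were extracted, plate-normalised and compared with DMSO wells.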
For `CS(=O)(=O)OCCCCOS(C)(=O)=O` [Busulfan] (1.4 µM), the “perturbation Mahalanobis distance” value was 2.31.
Take `O=c1n(CCCN2CCN(c3cccc(Cl)c3)CC2)nc2ccccn12` [Trazodone] (21.5 µM): the “perturbation Mahalanobis distance” value was 2.62.
On the same count and under the same terms, the result for `CCN(CC)CCCC(C)Nc1ccnc2cc(Cl)ccc12` (centres undefined) [Chloroquine] (4.7 µM) reads 2.4.
The same measure, in the same setting: the result for `OCCN(CCO)c1nc(N2CCCCC2)c2nc(N(CCO)CCO)nc(N3CCCCC3)c2n1` [Dipyridamole] (19.8 µM) reads 2.41; that for `CC(=O)S[C@@H]1CC2=CC(=O)CC[C@]2(C)[C@H]2CC[C@@]3(C)[C@@H](CC[C@@]34CCC(=O)O4)[C@H]12` [Spironolactone] (3 µM), 3.75; that for `Cc1ncc([N+](=O)[O-])n1CCO` [Metronidazole] (58.4 µM), 3.04.
Same read-out and setting: to `CCCc1nn(C)c2c(=O)[nH]c(-c3cc(S(=O)(=O)N4CCN(C)CC4)ccc3OCC)nc12` [Sildenafil] (0.53 µM) belongs 3.27.
For the compound `C1CNCCN1` [Piperazine Hexahydrate] (5.8 µM), the “perturbation Mahalanobis distance” value is 2.12.
The same measure, in the same setting: the result for `Cc1ccccc1C(=O)Nc1ccc(C(=O)N2CCC[C@@H](O)c3cc(Cl)ccc32)c(C)c1` [Tolvaptan] (11.1 µM) reads 2.12.
Still for that read-out and setting: the result for `Cc1ccc(Nc2nccc(N(C)c3ccc4c(C)n(C)nc4c3)n2)cc1S(N)(=O)=O` [Pazopanib] (132.6 µM) reads 3.25; that for `C[C@]12C=CC(=O)N[C@@H]1CC[C@@H]1[C@@H]2CC[C@]2(C)[C@@H](C(=O)Nc3cc(C(F)(F)F)ccc3C(F)(F)F)CC[C@@H]12` [Dutasteride] (12 µM), 2.35.
Turning to `CCc1c2c(nc3ccc(O)cc13)-c1cc3c(c(=O)n1C2)COC(=O)[C@]3(O)CC` [7-Ethyl-10-Hydroxy-Camptothecin] (16.78 µM), the “perturbation Mahalanobis distance” value was 2.85.
On the same count and under the same terms, to `CCCCN(CCCC)CCC(O)c1cc2c(Cl)cc(Cl)cc2c2cc(C(F)(F)F)ccc12` (centres undefined) [Halofantrine] (63.9 µM) belongs 7.37 (active); to `O=C(O)P(=O)(O)O` [Foscarnet] (887 µM), 3.95.
In the case of `CCCN[C@H]1CCc2nc(N)sc2C1` [Pramipexole] (0.15 µM), the “perturbation Mahalanobis distance” value is 2.79.
Regarding `CC1(C)O[C@@H]2[C@@H](CO[C@@]3(COS(N)(=O)=O)OC(C)(C)O[C@@H]23)O1` [Topiramate] (76.6 µM), the “perturbation Mahalanobis distance” value was 2.96.
Still for that read-out and setting: to `Nc1nc(N)c2nc(-c3ccccc3)c(N)nc2n1` [Triamterene] (2 µM) belongs 3.18; to `CCCCNc1cc(C(=O)O)cc(S(N)(=O)=O)c1Oc1ccccc1` [Bumetanide] (1 µM), 3.62.
Same read-out and setting: to `C[C@@H](O[C@@H]1OCCN(Cc2nc(=O)[nH][nH]2)[C@@H]1c1ccc(F)cc1)c1cc(C(F)(F)F)cc(C(F)(F)F)c1` [Aprepitant] (20.7 µM) belongs 5.02.

Staying with this assay, now noted: screen batch: Batch2_Mahalanobis_Distance; 72 h.
On to `N#C[C@@H]1C[C@@H]2C[C@@H]2N1C(=O)[C@@H](N)C12CC3CC(CC(O)(C3)C1)C2` [Saxagliptin] (0.38 µM), for which the “perturbation Mahalanobis distance” value was 3.33.
Still for that read-out and setting: to `CS(=O)(=O)OCCCCOS(C)(=O)=O` [Busulfan] (1.4 µM) belongs 2.95; to `O=c1n(CCCN2CCN(c3cccc(Cl)c3)CC2)nc2ccccn12` [Trazodone] (21.5 µM), 3.12; to `CCN(CC)CCCC(C)Nc1ccnc2cc(Cl)ccc12` (centres undefined) [Chloroquine] (4.7 µM), 2.82.
As for `OCCN(CCO)c1nc(N2CCCCC2)c2nc(N(CCO)CCO)nc(N3CCCCC3)c2n1` [Dipyridamole] (19.8 µM), the “perturbation Mahalanobis distance” value is 3.01.
Same read-out and setting: to `CC(=O)S[C@@H]1CC2=CC(=O)CC[C@]2(C)[C@H]2CC[C@@]3(C)[C@@H](CC[C@@]34CCC(=O)O4)[C@H]12` [Spironolactone] (3 µM) belongs 5.83; to `Cc1ncc([N+](=O)[O-])n1CCO` [Metronidazole] (58.4 µM), 2.36.
Take `CCCc1nn(C)c2c(=O)[nH]c(-c3cc(S(=O)(=O)N4CCN(C)CC4)ccc3OCC)nc12` [Sildenafil] (0.53 µM): the “perturbation Mahalanobis distance” value was 4.22.
Consider `C1CNCCN1` [Piperazine Hexahydrate] (5.8 µM), for which the “perturbation Mahalanobis distance” value was 2.76.
Still for that read-out and setting: the result for `Cc1ccccc1C(=O)Nc1ccc(C(=O)N2CCC[C@@H](O)c3cc(Cl)ccc32)c(C)c1` [Tolvaptan] (11.1 µM) reads 6.06.
Still for that read-out and setting: the result for `Cc1ccc(Nc2nccc(N(C)c3ccc4c(C)n(C)nc4c3)n2)cc1S(N)(=O)=O` [Pazopanib] (132.6 µM) reads 2.85.
Same read-out and setting: to `C[C@]12C=CC(=O)N[C@@H]1CC[C@@H]1[C@@H]2CC[C@]2(C)[C@@H](C(=O)Nc3cc(C(F)(F)F)ccc3C(F)(F)F)CC[C@@H]12` [Dutasteride] (12 µM) belongs 2.96; to `CCc1c2c(nc3ccc(O)cc13)-c1cc3c(c(=O)n1C2)COC(=O)[C@]3(O)CC` [7-Ethyl-10-Hydroxy-Camptothecin] (16.78 µM), 2.55; to `CCCCN(CCCC)CCC(O)c1cc2c(Cl)cc(Cl)cc2c2cc(C(F)(F)F)ccc12` (centres undefined) [Halofantrine] (63.9 µM), 2.57.
Regarding `O=C(O)P(=O)(O)O` [Foscarnet] (887 µM), the “perturbation Mahalanobis distance” value is 2.62.
On the same count and under the same terms, the result for `CCCN[C@H]1CCc2nc(N)sc2C1` [Pramipexole] (0.15 µM) reads 2.65; that for `CC1(C)O[C@@H]2[C@@H](CO[C@@]3(COS(N)(=O)=O)OC(C)(C)O[C@@H]23)O1` [Topiramate] (76.6 µM), 3.08.
Still for that read-out and setting: the result for `Nc1nc(N)c2nc(-c3ccccc3)c(N)nc2n1` [Triamterene] (2 µM) reads 4.38; that for `CCCCNc1cc(C(=O)O)cc(S(N)(=O)=O)c1Oc1ccccc1` [Bumetanide] (1 µM), 2.57.
Still for that read-out and setting: the result for `C[C@@H](O[C@@H]1OCCN(Cc2nc(=O)[nH][nH]2)[C@@H]1c1ccc(F)cc1)c1cc(C(F)(F)F)cc(C(F)(F)F)c1` [Aprepitant] (20.7 µM) reads 3.18.
